# Tat export inh – E. coli Tat transport inhibition; E. coli MC4100 TorA-mCherry Tat export, fluorescence; inhibition, % at 10 µM; 0.036% of 340,000 active;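 active = mean replicate inhibition at least 50% and at least half of replicates individually reaching 50%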;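 note: exported cargo escapes ClpAP degradation while cytoplasmic cargo is degraded and loses fluorescence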
# E coli growth-1 – blocks Escherichia coli growth | AID 1053175 | OD600 absorbance (no concentration beside the values) | OD600, 23 h; active compounds read low | 0.21% of 330,000 active;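 active = OD600 absorbance below the run mean of sample wells minus 3.6 SD, in any replicate, cut at about 0.56 in these data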
# phage Ecoli inh – E. coli growth loss with phage present; inhibition, % at 11.9 µM; growth absorbance; 0.26% of 360,000 active; in the data active = inhibition above about 11%
# AddAB inh – less growth of phage-infected E. coli with AddAB. E. coli expressing H. pylori AddAB, absorbance growth. inhibition, % at 11.9 µM. 0.29% of 330,000 active. AID 435030; in the data active = inhibition above about 12%
# E coli growth-2 – bacterial growth inhibition, counter-screen for AddAB inhibitors; 0.27% of 330,000 active; E. coli V3065 growth, OD600 absorbance, 18 h; AID 449728; inhibition, % at 11.9 µM;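 active = inhibition above the campaign's mean inhibition across all tested compounds plus 3 SD, cut at about 9.9% in these data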;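 note: uninfected addAB+ strain grown without phage in ampicillin broth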
# AddAB conf – growth loss of T4-infected E. coli expressing H. pylori AddAB, confirmed. shares compounds with AddAB inh. E. coli V3065 expressing H. pylori AddAB, T4 phage, OD; T4 phage with gene 2 nonsense mutations. inhibition, % at 11.9 µM. 64% of 880 active;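 active = mean inhibition above a set limit taken from the earlier primary screen, cut at about 13% in these data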;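 note: higher means less bacterial growth since AddAB block lets phage replicate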
# RecBCD counter – counter-screen: growth loss of RecBCD+ E. coli with mutant T4 phage; inhibition, % at 11.9 µM; AID 488955; 73% of 880 active; E. coli V66 + mutant T4 phage, OD growth; shares compounds with AddAB inh;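 active = mean inhibition above the mean of solvent-only control wells plus 3 SD, cut at about 4% in these data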;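 note: optical density read after an 18 h incubation at 37 °C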
# bact viab count – reduces bacterial viability, AddAB inhibitor counter-screen. 35% of 880 active. absorbance (AddAB counterscreen). AID 488956. shares compounds with AddAB inh. inhibition, % at 11.9 µM; in the data active = inhibition above about 25%
# RecBCD conf – confirmation: growth loss of phage-infected RecBCD+ E. coli (RecBCD inhibitor screen). shares compounds with phage Ecoli inh. E. coli V66 + T4 2- phage, growth OD. AID 651982. inhibition, % at 11.9 µM. 45% of 890 active;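 active = mean inhibition over triplicates exceeding the hit threshold derived in the original primary screen, cut at about 11% in these data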
# Ecoli viability – inhibits E. coli viability, flagging RecBCD hits as nonselective; shares compounds with phage Ecoli inh; absorbance (OD) growth; inhibition, % at 11.9 µM; 29% of 890 active; AID 651983; in the data active = inhibition above about 20%;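 note: E. coli strain V66 grown with compound alone and no phage infection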
# AddAB counter – growth loss of phage-infected AddAB E. coli, RecBCD counter-screen; shares compounds with phage Ecoli inh; E. coli expressing H. pylori AddAB + T4 phage, OD growth; gene 2 mutant T4, recBCD-deleted host; inhibition, % at 11.9 µM; 45% of 890 active;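 active = mean inhibition above the solvent-only control wells' mean plus 3 SD, cut at about 22% in these data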;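 note: higher means less bacterial growth from phage killing when AddAB is blocked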
# A number is an active result; - = inactive; . = no result given; ! = repeats disagree. In the library only some 0.5% were active in any assay of this set; here they are far more common.
SMILES,Tat export inh,E coli growth-1,phage Ecoli inh,AddAB inh,E coli growth-2,RecBCD conf,Ecoli viability,AddAB counter,others
Cc1nnc(C)n1N=Cc1ccc(O)cc1,.,-,.,.,.,.,.,.,
CCCOc1ccc(C=NNC(=S)Nc2ccccc2[N+](=O)[O-])c(O)c1,.,-,.,.,.,.,.,.,
COC(=O)C1=C(C)N(Cc2ccccc2C(F)(F)F)C(=NCc2ccccc2)NC1c1ccc(C(F)(F)F)cc1 (stereo unspecified),.,.,13,.,.,-,-,-,
CCCNC(=O)c1cn(CC)c2cc(N3CCN(C)CC3)c(F)cc2c1=O,81,0.049,100,98,100,103,104,103,AddAB conf=102;RecBCD counter=101;bact viab count=101
COc1cc(-c2nnc(SCc3cc(=O)oc4cc(O)c(O)cc34)o2)cc(OC)c1OC,-,-,16,18,18,-,-,-,AddAB conf=18;RecBCD counter=16;bact viab count=-
COc1ccc(-c2oc3c(OC)c(OC)c(OC)c(O)c3c(=O)c2OC)cc1OC,-,-,12,13,-,-,-,-,AddAB conf=-;RecBCD counter=4.1;bact viab count=-
CC(=NNC(=O)c1cccnc1)c1cc2ccccc2o1,.,-,.,.,.,.,.,.,
Cc1nc2ccccc2n1/N=C/c1ccc([N+](=O)[O-])o1,-,.,12,100,98,-,-,100,AddAB conf=103;RecBCD counter=25;bact viab count=103
Cc1cccc(C)c1OCc1cc(C(=O)N(C)Cc2nc3ccccc3[nH]2)no1,-,-,14,26,17,-,-,38,AddAB conf=19;RecBCD counter=11;bact viab count=-
Nc1c(C(=O)NC2CCCC2)c2nc3ccccc3nc2n1N=Cc1ccco1,.,-,.,.,.,.,.,.,
O=c1[nH]c(/C(=N\O)c2ccccc2)no1,-,.,-,16.4,18.2,.,.,.,AddAB conf=24.5;RecBCD counter=4.3;bact viab count=-
CC(=O)OCC1=C(C(=O)O)N2C(=O)C(NC(=O)COc3ccc(F)cc3)C2SC1 (stereo unspecified),-,-,-,.,.,.,.,.,
COc1ccc(N/N=C(/N=Nc2nc(C)cc(=O)[nH]2)c2ccccc2)cc1,-,.,22,19,20,14,-,-,AddAB conf=24;RecBCD counter=20;bact viab count=-
CS(=O)(=O)c1ccc([C@@H](O)[C@@H](CO)NC(=O)C(Cl)Cl)cc1,-,.,27,29,29,35,25,-,AddAB conf=-;RecBCD counter=27;bact viab count=-
O=C1c2ccccc2NC(c2ccc(-c3ccc(C(F)(F)F)cc3)o2)N1O (stereo unspecified),-,-,15,17,21,-,-,-,AddAB conf=17;RecBCD counter=7.7;bact viab count=-
CC(C)C[C@@H]1CN=C(N)N1C[C@@H]1CCCN1C[C@H](C)N1C[C@@H](Cc2ccccc2)N(CCCC2CCCC2)C1=N,-,.,-,-,-,.,.,.,
Brc1cc(Br)c2nc(-c3cccs3)ccc2c1,-,-,-,-,-,.,.,.,
COc1ccc(/C=N/NC(=O)c2nc(-c3ccccc3)n(-c3ccccc3)n2)c(O)c1,-,.,22,21,19,11,-,-,AddAB conf=-;RecBCD counter=19;bact viab count=-
N#C/C(=C(/O)c1ccc([N+](=O)[O-])o1)c1nc2ccccc2[nH]1,-,0.466,13.4,19.2,13.5,34.9,64.0,100.6,AddAB conf=95.8;RecBCD counter=63.2;bact viab count=97.8
Cc1sc2ncnc(N/N=C/c3cccc(O)c3)c2c1C,-,.,-,-,-,.,.,.,
CCn1c(CCc2ccccc2)n[nH]c1=S,-,-,-,-,-,.,.,.,
NC(=O)C(CC(=O)O)NC(=O)C1CCOc2c(I)cc([N+](=O)[O-])cc2C(=O)NC(CO)C(=O)NC(Cc2ccc(O)cc2)C(=O)N1 (stereo unspecified),.,-,.,.,.,.,.,.,
C/C(=N\Nc1ccc([N+](=O)[O-])cc1)c1ccc(C#N)cc1,-,.,-,-,-,.,.,.,
Nc1nc(=S)c2[nH]c(=S)[nH]c2[nH]1,-,-,-,.,.,.,.,.,
COc1ccc(-c2cc(N3CCCC3)n3ncnc3n2)cc1,-,-,14,17,20,-,-,-,AddAB conf=21;RecBCD counter=14;bact viab count=-
SMILES,Tat export inh,E coli growth-1,phage Ecoli inh,AddAB inh,E coli growth-2,RecBCD conf,Ecoli viability,AddAB counter,others
CC(=O)Nc1cccc(C(C)=NNC(=O)c2ccccc2Cl)c1,.,-,.,.,.,.,.,.,
COc1ccc2cc(C(c3nnnn3C3CCCCC3)N3CCCCCC3)c3nnnn3c2c1 (stereo unspecified),-,-,-,-,-,.,.,.,
CC(=NNS(=O)(=O)c1ccccc1)c1ccccc1,.,-,.,.,.,.,.,.,
O=C(NN=Cc1cc([N+](=O)[O-])ccc1Cl)c1cc(-c2ccccc2)nc2ccccc12,.,-,.,.,.,.,.,.,
O=C(Nc1nnc(-c2cccs2)o1)c1cccc(F)c1,-,0.354,-,15.9,-,.,.,.,AddAB conf=-;RecBCD counter=14.4;bact viab count=-
COc1cc2cccc(OC)c(=O)c2c(OC)c1OC,-,-,-,-,-,.,.,.,
Cc1ccc(NC(=O)COC(=O)C2CCN(c3ccc(C(F)(F)F)cn3)CC2)cc1C,-,-,-,96.1,52.5,.,.,.,AddAB conf=-;RecBCD counter=-;bact viab count=-
Cc1ccc2c(c1)C(=NOS(=O)(=O)c1ccccc1)CCS2,.,-,.,.,.,.,.,.,
COC(=O)c1ccc(NC(=O)Nc2ccc([N+](=O)[O-])cc2)cc1,-,0.42,14,-,-,-,-,-,
CCN1C(=O)C2C(c3ccc(-c4ccc(Cl)c(Cl)c4)cc3)N3CCCC[C@@]3(C(=O)OC)C2C1=O (stereo partly specified),.,-,.,.,.,.,.,.,
C=CCc1cccc(C=Nc2ncn[nH]2)c1O,.,-,.,.,.,.,.,.,
Cc1c(C(=O)NNC(=O)c2ccccc2O)oc2ccc(Br)cc12,-,-,13,21,19,-,-,-,AddAB conf=17;RecBCD counter=17;bact viab count=-
Cc1occc1C(=O)NN=Cc1ccc(Br)s1,.,-,.,.,.,.,.,.,
CN(C)c1ccc(C=c2c3ccccc3n3c2cc(-c2ccc(Cl)cc2)[n+]3C)cc1,-,.,-,.,.,.,.,.,
Nc1nonc1-n1nnc(C(=O)N/N=C/c2cc(Br)ccc2O)c1CNc1ccccc1,-,.,12,-,-,-,-,-,
Cc1c(-n2cc(C(=O)O)c(=O)c3cc(F)c(N4CCCC(O)C4)c(F)c32)c(=O)n(-c2ccccc2)n1C (stereo unspecified),-,-,-,-,-,.,.,.,
CC(=O)NC(c1ccco1)c1cc(Cl)c2cccnc2c1O (stereo unspecified),.,.,-,.,.,.,.,.,
CCC(=O)c1cn(CC(=O)Nc2ccc(OC)cc2)c2ccccc12,-,.,11,13,14,-,-,-,AddAB conf=-;RecBCD counter=11;bact viab count=-
O=C(O)c1cc(C=NO)ccc1OCc1ccccc1,.,-,.,.,.,.,.,.,
O=c1nccc(N/N=C/c2ccccc2O)[nH]1,-,.,-,.,.,.,.,.,
Nc1ccc(S(=O)(=O)Nc2nccs2)cc1,-,-,12,29,15,-,-,27,AddAB conf=-;RecBCD counter=5.5;bact viab count=-
CCN1CCN(C2=C(NS(=O)(=O)c3ccc(Br)cc3)C(=O)c3ccccc3C2=O)CC1,-,-,-,14.0,10.9,.,.,.,AddAB conf=-;RecBCD counter=-;bact viab count=-
CC(NC(=O)C1CCCCC1)C(c1cccs1)N1CCOCC1 (stereo unspecified),-,-,96.5,-,-,-,-,-,

# Screening data from PubChem BioAssay.
